# Records with an inconclusive call do not appear. Calls of active or inactive are those of the source. The calls were made as follows, unless noted: active = hit-call score of the fitted dose curve at least 0.9, where 1 is the maximum; inactive = score below 0.9.
# Legend:
# [1] = target: CCAAT/enhancer-binding protein beta (Homo sapiens) (UniProt P17676); experiment: ATG_C_EBP_CIS: Attagene CIS-FACTORIAL HepG2 Assay for human CCAAT/Enhancer Binding Protein (C/EBP) beta (AID 2282927); settings: HepG2 Attagene cis-factorial transcription factor reporter; actives raise or lower the signal
# Sequence of CCAAT/enhancer-binding protein beta (Homo sapiens) (P17676 whole entry, looked up, the tested form may be a part): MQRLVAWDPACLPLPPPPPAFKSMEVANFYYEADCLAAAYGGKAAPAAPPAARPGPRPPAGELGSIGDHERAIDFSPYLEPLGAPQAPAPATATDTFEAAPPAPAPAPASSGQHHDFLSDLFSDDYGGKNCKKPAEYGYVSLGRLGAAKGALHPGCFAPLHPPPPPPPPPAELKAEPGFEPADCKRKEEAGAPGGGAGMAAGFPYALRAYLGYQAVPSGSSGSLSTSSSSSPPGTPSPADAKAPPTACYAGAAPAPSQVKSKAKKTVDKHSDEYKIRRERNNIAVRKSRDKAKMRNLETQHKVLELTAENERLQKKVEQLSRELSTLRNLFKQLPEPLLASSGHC
# Procedure, shortened: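 Endogenous C/EBPb-driven reporter transcripts measured in transfected human HepG2 cells at 24 h via RT-PCR and capillary electrophoresis of labelled fragments. Activity fitted in both directions relative to DMSO baseline.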
# [2] = ATG_CMV_CIS: Attagene CIS-FACTORIAL HepG2 Assay for human CMV (Internal Marker) (AID 2282928); settings: HepG2 CMV promoter reporter, transcription factor profiling; actives raise or lower the signal;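 also: endpoint acts as a background internal control marker rather than a target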
# Procedure, shortened: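 24 h chemical treatment, HepG2 with transient multi-reporter transfection; RNA → oligo(dT) RT → PCR → 6-FAM extension → HpaI digest → CE fluorescence. Bidirectional fit, DMSO negative control.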
# [3] = target: Aryl hydrocarbon receptor (Homo sapiens) (UniProt P35869); experiment: ATG_Ahr_CIS: Attagene CIS-FACTORIAL HepG2 Assay for human Aryl Hydrocarbon Receptor (Ahr) (AID 2282930); settings: HepG2 AhR cis-factorial reporter transcription; actives raise or lower the signal
# Sequence of Aryl hydrocarbon receptor (Homo sapiens) (P35869 whole entry, looked up): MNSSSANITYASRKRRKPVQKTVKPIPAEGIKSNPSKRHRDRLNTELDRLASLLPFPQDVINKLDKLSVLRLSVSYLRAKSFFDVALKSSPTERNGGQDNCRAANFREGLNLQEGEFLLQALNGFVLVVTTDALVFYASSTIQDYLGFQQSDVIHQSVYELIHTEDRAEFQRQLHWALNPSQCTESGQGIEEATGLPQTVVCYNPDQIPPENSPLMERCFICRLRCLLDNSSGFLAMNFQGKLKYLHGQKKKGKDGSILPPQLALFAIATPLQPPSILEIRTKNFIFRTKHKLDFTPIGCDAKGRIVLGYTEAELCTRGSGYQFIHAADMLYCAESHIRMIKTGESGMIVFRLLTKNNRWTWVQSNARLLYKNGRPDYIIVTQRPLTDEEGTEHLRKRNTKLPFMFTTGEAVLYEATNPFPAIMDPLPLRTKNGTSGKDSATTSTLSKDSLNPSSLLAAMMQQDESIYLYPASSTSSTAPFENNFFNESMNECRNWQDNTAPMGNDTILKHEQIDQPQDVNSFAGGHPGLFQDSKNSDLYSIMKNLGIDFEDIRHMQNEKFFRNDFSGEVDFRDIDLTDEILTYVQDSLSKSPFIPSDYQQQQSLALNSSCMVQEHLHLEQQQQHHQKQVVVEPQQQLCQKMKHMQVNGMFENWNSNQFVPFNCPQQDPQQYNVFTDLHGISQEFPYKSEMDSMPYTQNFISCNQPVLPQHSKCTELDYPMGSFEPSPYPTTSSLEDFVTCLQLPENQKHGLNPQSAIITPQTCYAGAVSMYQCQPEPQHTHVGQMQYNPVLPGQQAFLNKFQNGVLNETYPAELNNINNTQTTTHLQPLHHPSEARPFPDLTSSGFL
# Procedure, shortened: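 Reporter mRNA levels, quantified by RT-PCR and fluorescent capillary electrophoresis, reflect endogenous AhR transcriptional activity in HepG2 cells carrying transfected cis-promoter reporter constructs. Readout at 24 h post-dose; gain or loss fitted against DMSO baseline.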
# [4] = ATG_AP_1_CIS: Attagene CIS-FACTORIAL HepG2 Assay for human Activator Protein 1 (AP-1) (AID 2282931); settings: HepG2 Attagene cis-factorial AP-1 reporter mRNA; actives raise or lower the signal
# Procedure, shortened: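 We transfected HepG2 cells transiently with a set of cis-regulated reporter transcription units, dosed them for 24 h, and quantified reporter mRNA via RT-PCR and capillary electrophoresis, scoring gain or loss of signal relative to DMSO.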
# [5] = ATG_EGR_CIS: Attagene CIS-FACTORIAL HepG2 Assay for human Early Growth Response 1 (EGR1) (AID 2282938); settings: HepG2 Attagene CIS-FACTORIAL EGR reporter mRNA; actives raise or lower the signal
# Procedure, shortened: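 Multiplexed cis-reporter system in human hepatoma HepG2 cells, transiently transfected. Cells are dosed for 24 h; reporter transcripts are amplified, fluorescently tagged and sized by capillary electrophoresis, with DMSO as negative control.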
# [6] = ATG_GLI_CIS: Attagene CIS-FACTORIAL HepG2 Assay for human Zinc Finger Protein GLI1 (AID 2282945); settings: HepG2, Attagene cis-factorial reporter mRNA, GLI element; actives raise or lower the signal
# Procedure, shortened: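 Bidirectional curve fits relative to DMSO, using reporter mRNA levels from RT-PCR plus capillary electrophoresis. Cells were HepG2 transiently carrying cis-regulated reporter constructs, harvested 24 h after dosing.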
# [7] = ATG_ISRE_CIS: Attagene CIS-FACTORIAL HepG2 Assay for human Interferon Regulatory Factor 1 (IRF1) binding to an Interferon-Stimulated Response Element (ISRE) (AID 2282948); settings: HepG2 ISRE cis-reporter (Attagene), mRNA transcription readout; actives raise or lower the signal
# Procedure, shortened: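 Multiplexed mRNA reporter readout in human liver HepG2 cells: cis-element-driven reporters transfected, compound added for 24 h, transcripts amplified, fluorescently labelled and sized by capillary electrophoresis; curve fitting bidirectional against DMSO.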
# [8] = ATG_M_06_CIS: Attagene CIS-FACTORIAL HepG2 Assay for M06 Transcription Factor (Internal Marker) (AID 2282950); settings: HepG2 Attagene CIS-FACTORIAL M06 internal marker reporter; actives raise or lower the signal
# Procedure, shortened: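 HepG2 liver cells, 24 h exposure. Reporter transcripts from transfected cis-element constructs quantified by RT-PCR/capillary electrophoresis fluorescence. Bidirectional curve fit against DMSO.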
# [9] = target: Hypoxia-inducible factor 1-alpha (Homo sapiens) (UniProt Q16665); experiment: ATG_HIF1a_CIS: Attagene CIS-FACTORIAL HepG2 Assay for human Hypoxia Inducible Factor 1 (HIF1A) (AID 2282951); settings: HepG2 Attagene cis-factorial HIF1a reporter transcription; actives raise or lower the signal
# Sequence of Hypoxia-inducible factor 1-alpha (Homo sapiens) (Q16665 whole entry, looked up): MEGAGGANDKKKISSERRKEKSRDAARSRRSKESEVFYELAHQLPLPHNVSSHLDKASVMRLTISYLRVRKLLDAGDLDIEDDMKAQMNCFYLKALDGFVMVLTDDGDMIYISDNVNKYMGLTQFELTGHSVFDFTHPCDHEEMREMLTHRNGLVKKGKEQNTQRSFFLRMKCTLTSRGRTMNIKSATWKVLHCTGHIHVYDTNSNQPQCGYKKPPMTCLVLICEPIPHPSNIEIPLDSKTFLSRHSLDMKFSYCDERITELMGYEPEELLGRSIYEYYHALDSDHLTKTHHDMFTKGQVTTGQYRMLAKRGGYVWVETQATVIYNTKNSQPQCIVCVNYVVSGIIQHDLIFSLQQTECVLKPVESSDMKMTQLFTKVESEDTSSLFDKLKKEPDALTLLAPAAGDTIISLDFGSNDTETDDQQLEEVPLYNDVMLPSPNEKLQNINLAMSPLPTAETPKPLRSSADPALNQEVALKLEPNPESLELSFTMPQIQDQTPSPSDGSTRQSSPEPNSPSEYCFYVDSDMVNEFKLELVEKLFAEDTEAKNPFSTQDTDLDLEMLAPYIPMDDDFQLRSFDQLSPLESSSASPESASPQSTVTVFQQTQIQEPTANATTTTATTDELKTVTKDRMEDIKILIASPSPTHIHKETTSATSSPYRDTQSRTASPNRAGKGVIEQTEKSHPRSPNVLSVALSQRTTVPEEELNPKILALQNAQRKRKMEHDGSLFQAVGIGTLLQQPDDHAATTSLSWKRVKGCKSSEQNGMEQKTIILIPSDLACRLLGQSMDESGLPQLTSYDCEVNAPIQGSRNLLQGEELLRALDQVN
# Procedure, shortened: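 Cis-element reporter constructs were transiently transfected into HepG2 cells, which were treated for 24 h; reporter RNA was reverse-transcribed, amplified, labelled and resolved by capillary electrophoresis.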
# [10] = target: Heat shock factor protein 1 (Homo sapiens) (UniProt Q00613); experiment: ATG_HSE_CIS: Attagene CIS-FACTORIAL HepG2 Assay for human Heat Shock Transcription Factor 1 (HSE) (AID 2282953); settings: HepG2 HSE cis-reporter, Attagene RNA transcription; actives raise or lower the signal
# Sequence of Heat shock factor protein 1 (Homo sapiens) (Q00613 whole entry, looked up, the tested form may be a part): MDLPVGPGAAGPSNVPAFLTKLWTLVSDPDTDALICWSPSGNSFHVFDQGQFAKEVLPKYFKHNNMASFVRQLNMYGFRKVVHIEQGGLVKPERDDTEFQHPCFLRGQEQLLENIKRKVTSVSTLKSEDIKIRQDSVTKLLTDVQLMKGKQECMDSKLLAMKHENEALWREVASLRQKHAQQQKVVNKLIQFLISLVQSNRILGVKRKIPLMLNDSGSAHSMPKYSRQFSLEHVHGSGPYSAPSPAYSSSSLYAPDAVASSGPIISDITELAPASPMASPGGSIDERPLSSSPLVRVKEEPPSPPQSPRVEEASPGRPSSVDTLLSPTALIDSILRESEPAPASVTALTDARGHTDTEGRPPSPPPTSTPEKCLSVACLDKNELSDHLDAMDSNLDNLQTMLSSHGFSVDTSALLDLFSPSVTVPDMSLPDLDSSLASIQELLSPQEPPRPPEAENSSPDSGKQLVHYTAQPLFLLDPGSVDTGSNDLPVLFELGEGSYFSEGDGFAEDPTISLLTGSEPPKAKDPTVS
# Procedure, shortened: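 Endogenous transcription factor activity captured via cis-promoter reporter units transfected into HepG2; treatment lasted 24 h. Fluorescence intensity of reporter fragments analysed with bidirectional curve fitting, DMSO baseline.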
# [11] = ATG_TAL_CIS: Attagene CIS-FACTORIAL HepG2 Assay for human TAL Basal Promoter (AID 2282966); settings: HepG2 Attagene cis-factorial TAL promoter reporter; actives raise or lower the signal;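 also: background control endpoint measuring basal TAL promoter reporter mRNA not a specific factor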
# Procedure, shortened: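 Human hepatoma HepG2 cells, transfected with promoter-regulated reporter units, were treated 24 h. Reporter transcript levels, measured through RT-PCR and capillary electrophoresis, were fitted for gain or loss relative to DMSO.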
# [12] = ATG_VDRE_CIS: Attagene CIS-FACTORIAL HepG2 Assay for human Vitamin D Receptor Element (VDRE) (AID 2282968); settings: HepG2 VDRE cis-reporter transcription, actives raise or lower the signal
# Procedure, shortened: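 Readout is VDRE-driven reporter mRNA reflecting endogenous factor activity in human HepG2 cells, sampled 24 h post-dose. Quantification used labelled RT-PCR products separated by capillary electrophoresis; bidirectional analysis relative to DMSO.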
# [13] = target: X-box-binding protein 1 (Homo sapiens) (UniProt P17861); experiment: ATG_Xbp1_CIS: Attagene CIS-FACTORIAL HepG2 Assay for human X-box Binding Protein 1 (XBP1) (AID 2282972); settings: HepG2 XBP1 cis-element reporter, Attagene multiplex; actives raise or lower the signal
# Sequence of X-box-binding protein 1 (Homo sapiens) (P17861 whole entry, looked up): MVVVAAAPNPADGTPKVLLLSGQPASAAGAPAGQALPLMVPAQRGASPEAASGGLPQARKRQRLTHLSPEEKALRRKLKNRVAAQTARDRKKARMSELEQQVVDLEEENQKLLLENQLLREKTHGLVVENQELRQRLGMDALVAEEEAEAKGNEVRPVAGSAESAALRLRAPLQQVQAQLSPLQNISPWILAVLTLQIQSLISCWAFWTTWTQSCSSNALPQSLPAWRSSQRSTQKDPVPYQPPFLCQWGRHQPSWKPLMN
# Procedure, shortened: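 Multiplexed cis-reporter readout in transfected HepG2 liver cells. Exposure lasted 24 hours. Activity in either direction was fitted against DMSO as negative control and baseline.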
# [14] = target: Transcriptional activator Myb (Homo sapiens) (UniProt P10242); experiment: ATG_Myb_CIS: Attagene CIS-FACTORIAL HepG2 Assay for human Myeloblastosis (Myb) Proto-Oncogene Transcription Factor (AID 2282986); settings: HepG2 Attagene CIS-FACTORIAL Myb reporter transcription; actives raise or lower the signal
# Sequence of Transcriptional activator Myb (Homo sapiens) (P10242 whole entry, looked up): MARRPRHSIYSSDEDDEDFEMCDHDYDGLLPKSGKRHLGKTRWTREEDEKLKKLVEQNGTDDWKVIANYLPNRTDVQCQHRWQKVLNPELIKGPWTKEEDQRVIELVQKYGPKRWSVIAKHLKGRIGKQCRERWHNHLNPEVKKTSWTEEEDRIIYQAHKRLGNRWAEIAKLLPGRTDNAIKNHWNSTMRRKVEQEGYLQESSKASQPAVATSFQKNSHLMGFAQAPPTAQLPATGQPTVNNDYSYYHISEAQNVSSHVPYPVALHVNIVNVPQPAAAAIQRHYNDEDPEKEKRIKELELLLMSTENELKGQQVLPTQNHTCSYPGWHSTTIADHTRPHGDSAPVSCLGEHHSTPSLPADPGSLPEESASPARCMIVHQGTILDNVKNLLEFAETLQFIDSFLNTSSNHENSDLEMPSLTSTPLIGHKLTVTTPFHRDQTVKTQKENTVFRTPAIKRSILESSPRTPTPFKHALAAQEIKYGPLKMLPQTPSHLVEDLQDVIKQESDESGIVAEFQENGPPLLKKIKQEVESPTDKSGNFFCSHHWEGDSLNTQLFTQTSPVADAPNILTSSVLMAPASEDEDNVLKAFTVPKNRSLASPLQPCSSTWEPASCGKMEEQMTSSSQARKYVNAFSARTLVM
# Procedure, shortened: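 Using HepG2 liver cells bearing transiently transfected cis-promoter reporter constructs, the assay measures induction or loss of reporter mRNA after 24 hours of dosing. Detection used fluorescently labeled RT-PCR products separated by capillary electrophoresis.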
# [15] = target: Nuclear respiratory factor 1 (Homo sapiens) (UniProt Q16656); experiment: ATG_NRF1_CIS: Attagene CIS-FACTORIAL HepG2 Assay for human Nuclear Respiratory Factor 1 (NRF1) Orphan Gene (AID 2282987); settings: HepG2 NRF1 cis-element reporter, Attagene multiplex; actives raise or lower the signal
# Sequence of Nuclear respiratory factor 1 (Homo sapiens) (Q16656 whole entry, looked up): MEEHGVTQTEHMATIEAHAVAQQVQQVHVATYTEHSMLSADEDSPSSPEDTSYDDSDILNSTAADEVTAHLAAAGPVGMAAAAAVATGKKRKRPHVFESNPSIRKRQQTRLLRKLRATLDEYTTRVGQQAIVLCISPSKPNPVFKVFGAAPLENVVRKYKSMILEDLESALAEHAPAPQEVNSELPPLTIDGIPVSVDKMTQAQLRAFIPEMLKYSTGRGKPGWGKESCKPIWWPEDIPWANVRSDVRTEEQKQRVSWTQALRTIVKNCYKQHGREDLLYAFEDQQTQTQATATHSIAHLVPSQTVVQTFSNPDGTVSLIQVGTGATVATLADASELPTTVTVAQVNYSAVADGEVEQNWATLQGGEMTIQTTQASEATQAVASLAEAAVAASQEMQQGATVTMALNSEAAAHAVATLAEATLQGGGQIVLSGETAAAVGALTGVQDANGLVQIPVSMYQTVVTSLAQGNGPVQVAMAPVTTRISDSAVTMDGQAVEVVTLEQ
# Procedure, shortened: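 Reporter mRNA induction or loss in HepG2 cells after 24 h dosing; cis-regulated reporter constructs report endogenous transcription-factor activity. Quantified by RT-PCR/capillary electrophoresis fluorescence, DMSO-referenced.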
# [16] = ATG_NFI_CIS: Attagene CIS-FACTORIAL HepG2 Assay for human Nuclear Factor I (NFI) (AID 2282989); settings: HepG2 cis-regulatory reporter, NFI response element transcription; actives raise or lower the signal
# Procedure, shortened: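 Cells: human liver HepG2, transiently transfected with promoter-regulated reporter transcription units. Exposure 24 h. Detection: fluorescent RT-PCR products separated by capillary electrophoresis, normalised to DMSO negative control.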
# [17] = ATG_NRF2_ARE_CIS: Attagene CIS-FACTORIAL HepG2 Assay for human Nuclear Factor Erythroid 2 Related Factor 2 (NFR2) response to Antioxidant Response Elements (ARE) (AID 2282992); settings: HepG2 Attagene ARE/NRF2 reporter, transcription factor activity; actives raise or lower the signal;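 as to AC50: reporter mRNA level measured by RT-PCR and capillary electrophoresis fluorescence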
# Procedure, shortened: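 Endogenous transcription factor activity in human liver HepG2 cells is tracked via a cis-element-driven reporter within a multiplexed set. mRNA induction is read by RT-PCR and capillary electrophoresis after 24 h, with DMSO as baseline.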
# [18] = ATG_Oct_MLP_CIS: Attagene CIS-FACTORIAL HepG2 Assay for human Octamer-Binding Transcription Factor (Oct) (AID 2282993); settings: HepG2 Attagene cis-factorial Oct reporter, mRNA; actives raise or lower the signal
# Procedure, shortened: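 HepG2, transient MRTU transfection, cis promoter elements; 24 h dosing; RT-PCR/CE fluorescence read-out of reporter mRNA; fit both directions vs DMSO.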
# [19] = target: Cellular tumor antigen p53 (Homo sapiens) (UniProt P04637); experiment: ATG_p53_CIS: Attagene CIS-FACTORIAL HepG2 Assay for human p53 Transcription Factor (AID 2282994); settings: HepG2 p53 cis-element reporter, Attagene mRNA; actives raise or lower the signal
# Sequence of Cellular tumor antigen p53 (Homo sapiens) (P04637 whole entry, looked up, the tested form may be a part): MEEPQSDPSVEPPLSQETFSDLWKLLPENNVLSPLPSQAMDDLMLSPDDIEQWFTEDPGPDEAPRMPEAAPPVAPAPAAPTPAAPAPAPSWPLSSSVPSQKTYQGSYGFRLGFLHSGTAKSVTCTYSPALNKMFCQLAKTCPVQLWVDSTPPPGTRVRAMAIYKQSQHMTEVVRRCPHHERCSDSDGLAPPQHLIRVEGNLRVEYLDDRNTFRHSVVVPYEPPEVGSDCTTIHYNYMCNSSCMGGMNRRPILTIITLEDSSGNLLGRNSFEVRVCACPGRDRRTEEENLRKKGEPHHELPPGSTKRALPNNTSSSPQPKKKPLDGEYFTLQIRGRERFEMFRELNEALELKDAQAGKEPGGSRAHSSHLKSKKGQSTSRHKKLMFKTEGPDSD
# Procedure, shortened: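 Steps: transfect HepG2 with multiplexed cis reporter constructs; dose chemicals 24 h; extract RNA, reverse-transcribe, PCR-amplify reporter sequences; FAM-label, HpaI-digest, resolve fragments by CE. Activity fitted both directions relative to DMSO.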
# [20] = ATG_XTT_Cytotoxicity: Cytotoxicity Assessment in the Attagene TRANS-FACTORIAL HepG2 Assay (AID 2283584; active = hit-call score of the fitted dose curve at least 0.9, where 1 is the maximum)
# Procedure, shortened: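 24 h chemical exposure of reporter-transfected HepG2; XTT signal loss vs DMSO indicates cytotoxicity.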
compound,measurement,setting,value
O=c1c2ccccc2c(=O)c2c1cc(Cl)c1[nH]c3c([nH]c12)c(Cl)cc1c(=O)c2ccccc2c(=O)c13,outcome,[1],inactive
same,outcome,[2],inactive
same,AC50,[3],33.6 µM (active)
same,outcome,[4],inactive
same,outcome,[5],inactive
same,outcome,[6],inactive
same,outcome,[7],inactive
same,outcome,[8],inactive
same,outcome,[9],inactive
same,outcome,[10],inactive
same,outcome,[11],inactive
same,outcome,[12],inactive
same,outcome,[13],inactive
same,outcome,[14],inactive
same,outcome,[15],inactive
same,outcome,[16],inactive
same,outcome,[17],inactive
same,outcome,[18],inactive
same,outcome,[19],inactive
same,outcome,[20],inactive
CCN(CC)C(=S)S,outcome,[1],inactive
same,AC50,[2],100 µM (active)
same,outcome,[3],inactive
same,AC50,[4],65.5 µM (active)
same,outcome,[5],inactive
same,outcome,[6],inactive
same,outcome,[7],inactive
same,outcome,[8],inactive
same,outcome,[9],inactive
same,outcome,[10],inactive
same,outcome,[11],inactive
same,outcome,[12],inactive
same,outcome,[13],inactive
same,outcome,[14],inactive
same,outcome,[15],inactive
same,outcome,[16],inactive
same,outcome,[18],inactive
O=C(NC(=O)c1c(F)cccc1F)Nc1ccc(Oc2ccc(C(F)(F)F)cc2Cl)cc1F,outcome,[1],inactive
same,AC50,[2],4.11 µM (active)
same,AC50,[3],8.23 µM (active)
same,outcome,[4],inactive
same,outcome,[5],inactive
same,outcome,[6],inactive
same,outcome,[8],inactive
same,outcome,[9],inactive
same,outcome,[10],inactive
same,outcome,[12],inactive
same,outcome,[13],inactive
same,outcome,[14],inactive
same,outcome,[15],inactive
same,outcome,[16],inactive
same,AC50,[17],34.5 µM (active)
same,outcome,[18],inactive
same,outcome,[19],inactive
same,outcome,[20],inactive
CC(C)C#N,outcome,[1],inactive
same,outcome,[2],inactive
same,outcome,[3],inactive
same,outcome,[4],inactive
same,outcome,[5],inactive
same,outcome,[6],inactive
same,outcome,[8],inactive
same,outcome,[9],inactive
same,outcome,[10],inactive
same,outcome,[11],inactive
same,outcome,[13],inactive
same,outcome,[14],inactive
same,outcome,[15],inactive
same,outcome,[16],inactive
same,outcome,[18],inactive
same,outcome,[20],inactive
CN1C(=O)CCS(=O)(=O)C1c1ccc(Cl)cc1 (configuration not stated),outcome,[1],inactive
same,outcome,[2],inactive
same,outcome,[3],inactive
same,outcome,[4],inactive
same,outcome,[6],inactive
same,outcome,[7],inactive
same,outcome,[8],inactive
same,outcome,[10],inactive
same,outcome,[12],inactive
same,outcome,[13],inactive
same,outcome,[14],inactive
same,outcome,[15],inactive
same,outcome,[16],inactive
same,outcome,[18],inactive
same,outcome,[20],inactive
CCOP(O)OCC,outcome,[1],inactive
same,outcome,[2],inactive
same,outcome,[3],inactive
same,outcome,[4],inactive
same,outcome,[6],inactive
same,outcome,[7],inactive
same,outcome,[8],inactive
same,outcome,[9],inactive
same,outcome,[10],inactive
same,outcome,[11],inactive
same,outcome,[12],inactive
same,outcome,[13],inactive
same,outcome,[14],inactive
same,outcome,[15],inactive
same,outcome,[16],inactive
same,outcome,[17],inactive
same,outcome,[18],inactive
same,outcome,[20],inactive
O=C(CCN1CC1)OCC(CO)(COC(=O)CCN1CC1)COC(=O)CCN1CC1,outcome,[1],inactive
same,outcome,[2],inactive
same,outcome,[3],inactive
same,outcome,[4],inactive
same,outcome,[5],inactive
same,outcome,[6],inactive
same,outcome,[9],inactive
same,outcome,[10],inactive
same,outcome,[11],inactive
same,outcome,[13],inactive
same,outcome,[14],inactive
same,outcome,[15],inactive
same,outcome,[16],inactive
same,outcome,[18],inactive
same,outcome,[19],inactive
same,outcome,[20],inactive
Cc1ccc(C)c2ccccc12,outcome,[1],inactive
same,outcome,[2],inactive
same,AC50,[3],27.7 µM (active)
same,outcome,[4],inactive
same,outcome,[5],inactive
same,outcome,[6],inactive
same,outcome,[8],inactive
same,outcome,[9],inactive
same,outcome,[10],inactive
same,outcome,[11],inactive
same,outcome,[12],inactive
same,outcome,[13],inactive
same,outcome,[14],inactive
same,outcome,[15],inactive
same,outcome,[16],inactive
same,outcome,[18],inactive
same,outcome,[20],inactive

# From PubChem BioAssay (EPA / NIEHS)
